This passage reports Potency and activity change, negative = cytotoxicity results from PubChem BioAssay (Tox21).

Molecules are shown by their SMILES. Results filed as inconclusive are left out. Entries that show only a call come without a potency. The source made the active and inactive calls. The call rests on the fitted dose curve; in most records, active means well fitted cell-killing curve with a large enough effect in the repeat runs; inconclusive means weak or mixed curves, or effect the other way; inactive means flat fitted curve, though single readings scatter.
Potency means the concentration at half of the fitted maximal effect.

A short description of the experiment: qHTS assay to identify small molecule antagonists of the estrogen receptor alpha (ER-alpha) signaling pathway using the BG1 cell line in the presence of 0.1 nM 17-beta-estradiol - cell viability counter screen (AID 1259241). Further: nearly all actives have a fitted effect of over 40% in size. The note with it: VM7Luc4E2 (BG1) viability, CellTiter-Fluor protease, 22 h, 0.1 nM estradiol agonist added; series mostly up to 92.4 µM. The source says: National Center for Advancing Translational Sciences [NCATS]
NIH Chemical Genomics Center [NCGC]
U.S. Environmental Protection Agency [EPA]
National Institutes of Environmental Health Sciences [NIEHS]
National Toxicology Program [NTP]
U.S. Food and Drug Administration [FDA]
Estrogen receptor (ER), a member of the nuclear hormone receptor plays an important role in development, metabolic homeostasis and reproduction. Two subtypes of ER, ER-alpha and ER-beta, have similar expression patterns with some uniqueness in both types. Endocrine disrupting chemicals (EDCs) and their interactions with steroid hormone receptors like ER causes disruption of normal endocrine function. Therefore, it is important to understand the effect of environmental chemicals in ER signaling pathway. For identifying ER antagonists, VM7Luc4E2 cell line was used to screen against Tox21 compound libraries.
VM7Luc4E2 cell line (provided by Denison MS, University of California) endogenously express full-length ER-alpha and is stably transfected with a plasmid containing four estrogen responsive elements (ERE) upstream of a luciferase reporter gene. The current screening for identification of ER-alpha inhibitors against Tox21 compound libraries used lower concentration (0.1 nM) of 17beta-Estradiol as a stimulator. The cytotoxicity of the Tox21 compound libraries against VM7Luc4E2 cell line was tested by measuring live-cell protease activity using CellTiter-Fluor assay in the same wells.
Tox21 Assay Protocol Summary:
VM7Luc4E2 cells were cultured in phenol red free assay medium containing 10% charcoal stripped FBS for 5 days prior to the assay. The cells were dispensed at 4,000 cells/well in 4 uL of assay medium into white wall/solid-bottom 1536-well plates (Corning Life Sciences, Corning, NY) using a Multidrop Combi (ThermoFisher Scientific, Waltham, MA) dispenser. After the assay plates were incubated at 37C and 5% CO2 for 24 hr, 23 nL of compounds dissolved in DMSO, positive controls or DMSO only was transferred to the assay plates by a Pintool station (Kalypsys, San Diego, CA). The transfer of compounds was followed by the addition of 1 uL of 0.1 nM (final concentration) agonist (17beta-Estradiol)/assay medium using a Flying Reagent Dispenser (FRD, Aurora Discovery, San Diego, CA). The plates were incubated at 37C and 5% CO2 for 22 hr. For cytotoxicity assay, 1 uL of CellTiter-Fluor reagent (Promega Corporation, Madison, WI) was added to each well using the FRD and after 30 min incubation at 37C and 5% CO2, The fluorescence intensity was measured using ViewLux plate reader (PerkinElmer, Shelton, CT).
(In general: In qHTS, concentration-response curves come from the screen itself.)
Take `CCn1nc(C)c2c1C(=O)NCC(c1ccc(O)cc1)=N2`: the Potency result is “inactive”.

Take `C=CC(=C)CCCC(C)(C)OC(C)=O`: the Potency entry was “inactive”.

Regarding `CC(=O)[C@H]1CC[C@H]2[C@@H]3C=CC4=CC(=O)CC[C@@]4(C)[C@@H]3CC[C@]12C`, the Potency result is “inactive”.

As for `CCOC(=O)OCC`, the Potency entry is “inactive”.

On to `CCCCN(CCCC)C(=S)SSC(=S)N(CCCC)CCCC`, for which the Potency result is “inactive”.

Turning to `COC(=O)Nc1nc2ccc(C(=O)c3cccs3)cc2[nH]1`, the Potency entry is “inactive”.

On to `NC(=O)Nc1ccc(Cl)c(Cl)c1`, for which the Potency result was “inactive”.

Regarding `CCCOCCOCCO`, the Potency entry was “inactive”.

Consider `CCCCC(CC)C(=O)OCCOCCOCCOCCOC(=O)C(CC)CCCC` (stereo not given), for which the Potency result is “inactive”.

Consider `Cc1ccc(Nc2nccc(N(C)c3ccc4c(C)n(C)nc4c3)n2)cc1S(N)(=O)=O`, for which the Potency result was “inactive”.

Turning to `CC(C)(C)CC(C)(C)c1ccc(OCCO)cc1`, the Potency was 54.2 µM (active).

Take `CC(C)C(=O)O`: the Potency result was “inactive”.

For the molecule `CC(C)OCC1CO1` (stereo not given), the Potency entry is “inactive”.

As for `CCCCC(CC)CNCC(CC)CCCC` (stereo not given), the Potency result is “inactive”.

With `O=C(O)c1cccnc1C(=O)O`, the Potency result was “inactive”.

As to `CO[Si](C)(OC)OC`, the Potency result is “inactive”.

As to `CCCCCCCCCCCC[N+](C)(C)CCCS(=O)(=O)[O-]`, the Potency entry is “inactive”.

As to `C(=C\c1ccccc1)/CN1CCN(C(c2ccccc2)c2ccccc2)CC1`, the Potency entry was “inactive”.

`CCOC(=O)CC(=O)C(=O)OCC`: the Potency entry is “inactive”.

Consider `OCCSc1ccccc1`, for which the Potency result is “inactive”.

Consider `COC(=O)CC(=O)C(C)(C)C`, for which the Potency entry was “inactive”.

As for `CN1C(=O)CC(C)(c2ccccc2)C1=O` (stereo not given), the Potency entry is “inactive”.

For the molecule `Nc1ccc(C(=O)OCCCOC(=O)c2ccc(N)cc2)cc1`, the Potency entry is “inactive”.

In the case of `CN1CCN(c2c(F)cc3c(=O)c(C(=O)O)cn4c3c2OCN4C)CC1`, the activity change, negative = cytotoxicity is 0.712% [at 19 µM] (inactive).

Regarding `CCCCOC(=O)CCS`, the Potency result is “inactive”.

`CCc1c2c(nc3ccc(OC(=O)N4CCC(N5CCCCC5)CC4)cc13)-c1cc3c(c(=O)n1C2)COC(=O)[C@]3(O)CC`: the Potency result is “inactive”.

`CCc1nn(CCCN2CCN(c3cccc(Cl)c3)CC2)c(=O)n1CCOc1ccccc1`: the Potency entry was “inactive”.

With `Cc1ccc(S)cc1`, the Potency entry is “inactive”.

Take `CN1Cc2cc(C(=O)N3CCC(C4CCNCC4)CC3)ccc2N[C@@H](CC(=O)O)C1=O`: the Potency entry was “inactive”.

In the case of `C=CCNc1nc(NCC=C)nc(N2CCN(C(c3ccc(F)cc3)c3ccc(F)cc3)CC2)n1`, the Potency result is “inactive”.

`CCCCCC=CCC=CCCCCCCCC(=O)OCC`: the Potency entry is “inactive”.

Turning to `NC(=O)N(O)[C@@H]1COc2cc(OCc3ccccc3)ccc21`, the Potency entry is “inactive”.

As to `O=C(C(=O)c1ccccc1)c1ccccc1`, the Potency entry was “inactive”.

`CN1CCCN=C1/C=C/c1cccs1`: the Potency entry is “inactive”.

For the molecule `Fc1c(F)c(F)c(Br)c(F)c1F`, the Potency entry is “inactive”.

On to `CCc1cccc(N(C)C(N)=Nc2cccc3ccccc23)c1`, for which the Potency entry was “inactive”.

On to `CC1(C)C2=CCCC(C)(C)[C@]23CC[C@H]1C3`, for which the Potency result was “inactive”.

Turning to `C=CCOC(=O)/C=C\C(=O)OCC=C`, the Potency entry is “inactive”.

For the molecule `CCOC(=O)c1ccccc1OC`, the Potency result was “inactive”.

As to `CC(=O)Nc1ccccc1C`, the Potency result is “inactive”.
